Compounds without any hit were thinned out: in the full panel of roughly 83,000, 20% have a hit.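 Negative percent growth values reflect cell death: -40 means 40% of the cells present at the start died, and -100 means all died.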 Calls of active or inactive are those of the source. How the source made its calls: active means growth percent below 10; inactive means the rest.

The first test relates to HS 578T breast. The test can be described thus: NCI-60 one-dose screen, 48 h (100 = growth as untreated, 0 = no growth, -100 = all killed). The settings on record: 10 µM unless noted.
For the molecule `O=C(OCC1CCCO1)c1ccc([N+](=O)[O-])cc1` (centres undefined), the growth was 96.7% (inactive).
The same measure, in the same setting: with `C=CC(=O)OC1CCC(C(C)(C)CC)CC1` (centres undefined) the figure was 101% (inactive); with `Cc1cc(=O)n(Nc2ccccc2)c(O)c1C#N`, 100% (inactive).
On the same count and under the same terms, with `O=C(O)c1c[nH]c2ccccc2c1=O` the figure was 112% (inactive).
Same read-out and setting: under `CCNc1ncnc2[nH]ncc12` stands 109% (inactive).
Regarding `COC1OC(C(O)C(O)CO)C(O)C(O)C1O` (centres undefined), the growth is 109% (inactive).
The same measure, in the same setting: with `CCCCN(C=S)CCCC` the figure was 97.1% (inactive).
Turning to `CCOC(=O)c1ccc(C(C)(C)C)cc1`, the growth is 114% (inactive).
Same read-out and setting: with `CCOC(=O)C(CCC#N)(CCC#N)C(=O)OCC` the figure was 95.2% (inactive); with `CCC1CCC(C)NC1` (centres undefined), 95.7% (inactive).
On the same count and under the same terms, under `CC(=O)OC(C)c1cccc(C#N)c1` (centres undefined) stands 106% (inactive).
As to `O=[N+]([O-])c1ccc2[nH]c(=S)n(/C=C(/c3ccc(Cl)cc3Cl)S(=O)(=O)Cc3ccc(Cl)cc3Cl)c2c1`, the growth was 106% (inactive).
Take `C=C(OC(C)=O)c1ccccc1`: the growth was 90.7% (inactive).
Same read-out and setting: with `CC(=O)O[C@H]1CC[C@]2(C)C3=C(C(=O)C[C@H]2C1(C)C)[C@]1(C)CC[C@H]([C@H](C)CCC(=O)O)[C@@]1(C)CC3=O` the figure was 119% (inactive).
On the same count and under the same terms, with `CC(=O)c1cccc(NS(=O)(=O)c2ccc(C)cc2)c1` the figure was 86.9% (inactive); with `O=C(CCl)Oc1ccc([N+](=O)[O-])cc1`, 128% (inactive).

A further test has as its system NCI/ADR-RES ovarian. Described as above. The settings on record: 10 µM unless noted.
In the case of `Nc1cc2ccccc2c(O)c1O`, the growth was 55.3% (inactive).
The same measure, in the same setting: with `CC(=O)Nc1ccc(O)c(C)c1` the figure was 102% (inactive).
The same measure, in the same setting: under `O=C(CCl)Nc1ccccc1SCc1cc(Cl)cc2c1OCOC2` stands 101% (inactive).
On the same count and under the same terms, under `C/C(O)=C(/C=N\C(=S)Nc1ccc(S(=O)(=O)Nc2nccs2)cc1)C(=O)Nc1ccccc1C` stands 105% (inactive); under `CC(C)c1ccc(C(=O)OCCCl)cc1`, 102% (inactive).
`O=C(NCc1ccccc1)c1cccc([N+](=O)[O-])c1`: the growth is 104% (inactive).
On the same count and under the same terms, under `C1CCc2onc(-c3noc4c3CCCCC4)c2CC1` stands 115% (inactive).
Still for that read-out and setting: with `COc1ccc(Nc2cc(Cl)ccc2C(=O)O)cn1` the figure was 109% (inactive); with `CCCCOC(=O)c1ccccc1O`, 110% (inactive).
On the same count and under the same terms, with `C=CCN1CCCC1=O` the figure was 110% (inactive); with `CCN(CC)CCN1CNC(=S)NC1`, 106% (inactive).
In the case of `COC1OC(C(COC(C)=O)OC(C)=O)C(OC(C)=O)C(OC(C)=O)C1OC(C)=O` (centres undefined), the growth is 105% (inactive).
As to `Nc1ccc(F)cc1F`, the growth was 108% (inactive).
Turning to `COc1cc(CC#N)c([N+](=O)[O-])cc1OC`, the growth was 105% (inactive).
Still for that read-out and setting: with `CC(C)N(C(=O)c1ccccc1)C(C)C` the figure was 115% (inactive); with `CCC(C)C1CCC(O)CC1` (centres undefined), 103% (inactive).
On to `Cc1ccc(NC(=S)N2CCOCC2)cc1C`, for which the growth is 110% (inactive).
The same measure, in the same setting: under `O=C1NC(=O)/C(=C\c2ccncc2)N1` stands 103% (inactive); under `CC(C)(CC(=O)O)CC(=O)O`, 99.9% (inactive); under `ClCC(Cl)[C@@H]1CC2C=CC1C2` (some centres undefined), 105% (inactive).
Still for that read-out and setting: under `CC(=O)NCNC(C)=O` stands 111% (inactive); under `CCOC(=O)/C(C)=C\c1ccc(OC)c(OC)c1`, 100% (inactive); under `O=C(OCC1CCCO1)c1ccc([N+](=O)[O-])cc1` (centres undefined), 103% (inactive).
Same read-out and setting: with `C=CC(=O)OC1CCC(C(C)(C)CC)CC1` (centres undefined) the figure was 105% (inactive); with `Cc1cc(=O)n(Nc2ccccc2)c(O)c1C#N`, 102% (inactive).
Consider `O=C(O)c1c[nH]c2ccccc2c1=O`, for which the growth is 104% (inactive).
For `CCNc1ncnc2[nH]ncc12`, the growth was 105% (inactive).
On the same count and under the same terms, with `COC1OC(C(O)C(O)CO)C(O)C(O)C1O` (centres undefined) the figure was 106% (inactive); with `CCCCN(C=S)CCCC`, 107% (inactive); with `CCOC(=O)c1ccc(C(C)(C)C)cc1`, 108% (inactive).
Turning to `CCOC(=O)C(CCC#N)(CCC#N)C(=O)OCC`, the growth is 105% (inactive).
`CCC1CCC(C)NC1` (centres undefined): the growth is 101% (inactive).
The same measure, in the same setting: with `CC(=O)OC(C)c1cccc(C#N)c1` (centres undefined) the figure was 106% (inactive).
Same read-out and setting: under `O=[N+]([O-])c1ccc2[nH]c(=S)n(/C=C(/c3ccc(Cl)cc3Cl)S(=O)(=O)Cc3ccc(Cl)cc3Cl)c2c1` stands 100% (inactive); under `C=C(OC(C)=O)c1ccccc1`, 109% (inactive).
For the molecule `CC(=O)O[C@H]1CC[C@]2(C)C3=C(C(=O)C[C@H]2C1(C)C)[C@]1(C)CC[C@H]([C@H](C)CCC(=O)O)[C@@]1(C)CC3=O`, the growth was 100% (inactive).
The same measure, in the same setting: under `CC(=O)c1cccc(NS(=O)(=O)c2ccc(C)cc2)c1` stands 50.5% (inactive); under `O=C(CCl)Oc1ccc([N+](=O)[O-])cc1`, 105% (inactive).

For the origin of these results see PubChem BioAssay (NCI).
